High-throughput results deposited in PubChem by Broad Institute.
C diff HTS: blocks growth of Clostridium difficile | Clostridium difficile clinical isolate growth, OD600, 24 h; hits give low values | growth activity, negative = inhibition, % at 16 µg/mL (by protocol) | 86,000 tested, 0.25% active;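 active = mean growth activity at or below -80% and every replicate also at or below -80%; inconclusive = mean at or below -80% but some replicate above -80%; inactive = mean growth activity above -80%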;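 also: 0% = DMSO wells and -100% = levofloxacin 16 µg/mL wells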
Pf Dd2 inh: P. falciparum Dd2 growth inhibition | SYBR Green, 72 h; hits give low values | activity change, % at 10 µM | 94,000 tested, 2.3% active; in the data active = activity change below about -80%; inconclusive = no clear call, values can overlap the other calls
Active calls of the source: *; ! = not confirmed by another sample. Only some compounds are listed: those with a hit (about 2.3% of all), similar ones and a draw of the others.

How did C[C@@H]1CN([C@H](C)CO)C(=O)c2cccc(NC(=O)C3CCCCC3)c2O[C@H]1CN(C)C(=O)Nc1ccccc1 do in these assays?
C diff HTS: 6; Pf Dd2 inh: -16

What do the screens show for `C[C@H](CO)N1C[C@H](C)[C@@H](CN(C)C(=O)C2CCCCC2)OCCCC[C@H](C)Oc2ccc(NC(=O)Nc3cccc4ccccc34)cc2C1=O`?
C diff HTS: 0; Pf Dd2 inh: -6

Results for CC(C)NC(=O)N(C)C[C@@H]1OCCCC[C@@H](C)Oc2ccc(NC(=O)C3CCCCC3)cc2C(=O)N([C@@H](C)CO)C[C@@H]1C ?
C diff HTS: 0; Pf Dd2 inh: -41

What do the screens show for `C[C@@H]1CN([C@@H](C)CO)C(=O)c2cc(NC(=O)Nc3ccccc3)ccc2O[C@@H](C)CCCCO[C@H]1CN(C)C(=O)CCC(F)(F)F`?
C diff HTS: -10; Pf Dd2 inh: 2

How did Cc1noc(C)c1S(=O)(=O)Nc1ccc2c(c1)C(=O)N([C@@H](C)CO)C[C@H](C)[C@@H](CN(C)Cc1ccc(C(=O)Nc3ccccc3N)cc1)OCCCC[C@@H](C)O2 do in these assays?
C diff HTS: 16; Pf Dd2 inh: -85*

What do the screens show for `C[C@H](CO)N1C[C@H](C)[C@@H](CN(C)C(=O)C2CCCCC2)OCCCC[C@H](C)Oc2ccc(NC(=O)c3ccccc3)cc2C1=O`?
C diff HTS: -5; Pf Dd2 inh: 44

How did COc1ccccc1C#Cc1ccc2c(c1)[C@@H]1[C@@H](CCN1C(=O)c1ccc(F)cc1)[C@@H](CO)N2 do in these assays?
C diff HTS: 37; Pf Dd2 inh: 7

How did COc1ccc(-c2ccc3c(c2)[C@H]2[C@H](CCN2C(=O)C2CC2)[C@@H](CO)N3C)cc1 do in these assays?
C diff HTS: 14; Pf Dd2 inh: -7

Results for C[C@H]1CN([C@@H](C)CO)S(=O)(=O)c2ccc(-c3ccncc3)cc2O[C@@H]1CN(C)Cc1ccc(Oc2ccccc2)cc1 ?
C diff HTS: 35; Pf Dd2 inh: -79

How did Cc1cccc(S(=O)(=O)N(C)C[C@H]2OCc3ccccc3-c3c(n(C)c4ccccc34)C(=O)N([C@H](C)CO)C[C@H]2C)c1 do in these assays?
Pf Dd2 inh: -84*

How did COc1cccc(C#Cc2ccc([C@@H]3[C@H]4CN(C(=O)c5ccccc5)CC(=O)N4[C@H]3CO)cc2)c1 do in these assays?
C diff HTS: -5; Pf Dd2 inh: -48

Results for c1ccc(CN2C[C@@H]3N[C@H](C2)C3c2ccc(-c3ccncc3)cc2)cc1 (stereo partly drawn) ?
C diff HTS: -5; Pf Dd2 inh: -84*

How did CO[C@@H]1CN(C)C(=O)c2ccc(NC(=O)c3ccccc3)cc2OC[C@H](C)NC[C@@H]1C do in these assays?
Pf Dd2 inh: 25

Results for C[C@H]1CCCCO[C@H](CN(C)C(=O)Nc2ccc(C(F)(F)F)cc2)[C@@H](C)CN([C@@H](C)CO)C(=O)c2cc(NC(=O)Nc3ccccc3)ccc2O1 ?
C diff HTS: -3; Pf Dd2 inh: -83*

Results for C[C@@H]1CCCCO[C@@H](CN(C)Cc2ccc(Cl)c(Cl)c2)[C@@H](C)CN([C@H](C)CO)C(=O)c2cc(NC(=O)c3ccccc3)ccc2O1 ?
C diff HTS: 5; Pf Dd2 inh: -14

What do the screens show for `O=C(C[C@H]1CC[C@H]2[C@@H](COC[C@H](O)CN2C(=O)c2ccccc2)O1)N1CCOCC1`?
C diff HTS: 2; Pf Dd2 inh: 6

Results for C[C@@H]1CN([C@@H](C)CO)C(=O)c2cc(NC(=O)Nc3ccc(F)cc3)ccc2O[C@@H](C)CCCCO[C@@H]1CN(C)S(=O)(=O)c1ccccc1 ?
C diff HTS: 10; Pf Dd2 inh: -84*

How did Cc1ccc(S(=O)(=O)Nc2cccc3c2O[C@H](CN(C)C(=O)Nc2ccc(F)cc2)[C@@H](C)CN([C@H](C)CO)C3=O)cc1 do in these assays?
C diff HTS: -6; Pf Dd2 inh: 23

What do the screens show for `C[C@@H]1CN([C@H](C)CO)C(=O)c2cccc(NS(=O)(=O)c3ccc(F)cc3)c2O[C@H]1CN(C)Cc1ccc(C(=O)Nc2ccccc2N)cc1`?
C diff HTS: 10; Pf Dd2 inh: -68

How did O=C1CN(Cc2ccccc2)C[C@@H]2[C@H](c3ccc(-c4ccccc4)cc3)[C@H](CO)N12 do in these assays?
C diff HTS: 15; Pf Dd2 inh: 24

What do the screens show for `C[C@@H]1CCCCO[C@@H](CN(C)Cc2ccc3c(c2)OCO3)[C@@H](C)CN([C@@H](C)CO)C(=O)c2cc(NC(=O)Cc3ccccc3)ccc2O1`?
C diff HTS: 6; Pf Dd2 inh: -55

What do the screens show for `O=C(C[C@@H]1CC[C@@H]2[C@H](COC[C@@H](O)CN2C(=O)Nc2ccc(C(F)(F)F)cc2)O1)NC1Cc2ccccc2C1`?
C diff HTS: -100*!; Pf Dd2 inh: -26

Results for C[C@@H]1CN([C@H](C)CO)C(=O)c2cc(NC(=O)c3ccccc3)ccc2O[C@@H](C)CCCCO[C@@H]1CN(C)C(=O)C1CCCCC1 ?
C diff HTS: 6; Pf Dd2 inh: -84*

How did C[C@@H]1CN([C@@H](C)CO)C(=O)c2cccc(NC(=O)CCCCCC(=O)Nc3ccccc3N)c2O[C@H]1CN(C)Cc1ccncc1 do in these assays?
C diff HTS: -2; Pf Dd2 inh: -40

Results for O=C(C1CCCC1)N1C[C@@H]2N[C@H](C1)C2c1ccc(-c2cccc(F)c2)cc1 (stereo partly drawn) ?
C diff HTS: 39; Pf Dd2 inh: -65

What do the screens show for `Cc1cccc(-c2ccc(C3[C@@H]4CN(C(=O)Nc5ccc(F)cc5)C[C@H]3N4)cc2)c1` (stereo partly drawn)?
C diff HTS: -91*!; Pf Dd2 inh: -13

Results for C[C@H]1CCCCO[C@H](CN(C)S(=O)(=O)c2ccc(F)cc2)[C@@H](C)CN([C@@H](C)CO)C(=O)c2cc(NC(=O)Cc3ccccc3)ccc2O1 ?
Pf Dd2 inh: -89*

What do the screens show for `Cc1ccc(S(=O)(=O)Nc2ccc3c(c2)C(=O)N([C@@H](C)CO)C[C@@H](C)[C@@H](CN(C)C(=O)Nc2ccc4c(c2)OCO4)OCCCC[C@H](C)O3)cc1`?
C diff HTS: 1; Pf Dd2 inh: inconclusive

How did COc1ccc2c3c(n(C)c2c1)[C@@H](CO)N(C(=O)Nc1ccc(F)cc1)CC31CCN(Cc2ccccn2)CC1 do in these assays?
C diff HTS: -2; Pf Dd2 inh: -88*

Results for COc1cccc(C#Cc2cnc3c(c2)C(=O)N([C@H](C)CO)C[C@H](C)[C@@H](CN(C)C(=O)C2CCOCC2)O3)c1 ?
C diff HTS: 0; Pf Dd2 inh: -81*

How did C[C@@H]1CN([C@@H](C)CO)C(=O)c2cc(NC(=O)c3ccncc3)ccc2O[C@@H]1CN(C)C(=O)Nc1ccc(F)cc1 do in these assays?
C diff HTS: 4; Pf Dd2 inh: 4

What do the screens show for `C[C@H](CO)N1C[C@H](C)[C@H](CN(C)Cc2ccc3c(c2)OCO3)OCCCC[C@H](C)Oc2ccc(NS(=O)(=O)c3cccs3)cc2C1=O`?
C diff HTS: 4; Pf Dd2 inh: -38
